Results as given in PubChem BioAssay (NCI).
Compounds without any hit were thinned out: in the full panel of roughly 83,000, 20% have a hit.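 Percent growth is the endpoint: 0 to 100 indicates growth inhibition (40 means 60% inhibition), 0 means no net growth, and negative values indicate cell death.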 A number with no mark means an inactive call. Activity calls are given as the source filed them. Rule for the calls: active = growth percent below 10; inactive = the rest.

system: OVCAR-8 ovarian; test: NCI-60 one-dose screen, 48 h (100 = growth as untreated, 0 = no growth, -100 = all killed); details: 10 µM unless noted

`O=C(/C(Br)=C/c1ccccc1)c1ccccc1` was tested, and the growth was -26.5% (active).
`COc1ccc(/C=C/C(=O)/C=C/c2cc3ccccc3[nH]c2=O)cc1` was tested, and the growth was -11.8% (active).

First: CC1Cc2cc(F)ccc2-n2cccc21 (stereo not given)
Second: CC(=O)Nc1ccc(C(=O)/C=C/c2ccc(N(C)C)cc2)cc1
The growth of the first is lower: 99.5% for the first, 102% for the second.

Going from `Oc1ccc(CN(Cc2ccc(C(F)(F)F)cc2)Cc2ccc(O)c3ncccc23)c2cccnc12` to `CNc1ccc(Nc2ccc(S(=O)(=O)O)cc2)c2c1C(=O)c1ccccc1C2=O`, the growth rises from 11% to 101%.

Compared with `Cc1sc(NC(=O)c2ccc(C(C)(C)C)cc2)c(C(=O)O)c1C`, `C=C(C)[C@@H]1CC[C@]2(COC(=O)c3ccccc3C(=O)O)CC[C@]3(C)[C@H](CC[C@@H]4[C@@]5(C)CCCNC(C)(C)[C@@H]5CC[C@]43C)[C@@H]12` is higher in growth: 56.5% for the first, 70.5% for the second.

Compared with `O=C(CBr)OCc1ccc([N+](=O)[O-])o1`, `CCCCN(CCC)CCCCCCCCCCN1CCCc2ccccc21` is higher in growth: 96.9% for the first, 102% for the second.

Going from `CC([C@H]1CC=C2C3CCC4=C[C@@H](N(C)C)CC[C@]4(C)C3CC[C@@]21C)N(C)C` (stereo not given in full) to `C=CN(C)S(C)(=O)=O`, the growth falls from 85.3% to 34.8%.

system: OVCAR-5 ovarian; test: as above; details: 10 µM unless noted

Compared with `CC(=O)OC1/C=C\CC/C=C\C1` (stereo not given), `Cc1ccc(C(=O)NN)cc1` is higher in growth: 97.4% for the first, 116% for the second.

Going from `CCCCCCCCC1OC1CCCCCCCC(=O)O` (stereo not given) to `CCCCCCC(C)N(CC(C)(C)O)C(=O)c1ccc([N+](=O)[O-])cc1` (stereo not given), the growth falls from 108% to 106%.

First: O=c1[nH]c(=S)[nH]c(O)c1/C=C1\C=Nc2ccccc21
Second: COC1=C(OC)C(=O)c2ccccc2C1=O
The growth of the first is lower: 96% for the first, 101% for the second.

First: CCOC1=C(Cl)C(=O)C(OCC)=C(Cl)C1=O
Second: CCN(CC)CCCC(C)Nc1c(C)cnc2cc(Cl)c(C)cc12 (stereo not given)
The growth of the first is higher: 110% for the first, 98.1% for the second.

First: O=C1C(=O)c2ccccc2C(O)=C1CCCc1ccc(Oc2ccccc2)cc1
Second: CNc1ccc(Nc2ccc(S(=O)(=O)O)cc2)c2c1C(=O)c1ccccc1C2=O
The growth of the first is higher: 110% for the first, 98.7% for the second.

Going from `Oc1ccc([S+](c2ccc(O)cc2)c2ccc(O)cc2)cc1` to `Oc1ccc(CN(Cc2ccc(C(F)(F)F)cc2)Cc2ccc(O)c3ncccc23)c2cccnc12`, the growth falls from 101% to 44.5%.

Compared with `Cn1c2c(cc(S(=O)(=O)c3ccccc3)c1=O)CCc1c-2cnn1-c1ccc(Cl)cc1`, `O=C(NC1CCN(Cc2ccccc2)CC1)c1cc(-c2cccnc2)nc2ccc(Cl)cc12` is higher in growth: 26.2% for the first, 80.5% for the second.

First: CCCCCN1CCN(C(CC(=O)c2ccccc2)C(=O)c2ccccc2)CC1 (stereo not given)
Second: O=C(/C(Br)=C/c1ccccc1)c1ccccc1
The growth of the first is higher: 110% for the first, 58.3% for the second.

Compared with `S=C(N/N=C/c1cc(Cl)cc(Cl)c1)NC12CC3CC(CC(C3)C1)C2`, `Oc1ccc(Br)cc1/C=N/NC(=S)NC12CC3CC(CC(C3)C1)C2` is lower in growth: 85.7% for the first, 46.9% for the second.

Compared with `CC(=O)c1ccc2c(c1)c1ccccc1n2C`, `CC(=O)Nc1ccc(C(=O)/C=C/c2ccc(N(C)C)cc2)cc1` is lower in growth: 108% for the first, 106% for the second.

Going from `CC1(C)NC(=S)NC1=O` to `O=C1C(Br)=CC2C1C1C3CCC3C2(Br)C12OCCO2` (stereo not given), the growth falls from 108% to 33.5%.

Compared with `O=C(O)CS(=O)c1ccc(Cl)cc1` (stereo not given), `O=C(/C=C\c1ccc(NCc2ccc(C(=O)O)cc2)cc1)CCl` is higher in growth: 95.5% for the first, 114% for the second.

First: COc1ccc(/C=C2\CCCC3=C2N=C2SC=NN2C3c2ccc(OC)c(OC)c2)cc1OC (stereo not given)
Second: Cc1ccc([C@@H]2C[C@H](O)Cc3ccccc3N2)s1
The growth of the first is lower: 59.7% for the first, 97.7% for the second.

Going from `CC[n+]1c(C)ccc2cc(C)ccc21` to `CC1Cc2cc(F)ccc2-n2cccc21` (stereo not given), the growth falls from 109% to 95%.

Compared with `O=C(NCCNCCO)c1cc([N+](=O)[O-])cc([N+](=O)[O-])c1O`, `O=C(CBr)OCc1ccc([N+](=O)[O-])o1` is lower in growth: 108% for the first, 101% for the second.

Work on `Cc1sc(NC(=O)c2ccc(C(C)(C)C)cc2)c(C(=O)O)c1C` yielded a growth of 94%.

With `Cc1ccc(S(=O)(=O)NC(CCC(=O)Nc2ccccc2)C(=O)Nc2ccccc2)cc1` (stereo not given) the growth was -8.85% (active).
In the case of `CCN(CC)CCCNc1c2ccc(Cl)cc2nc2ccc(OC)cc12`, the growth is reported as 3.61% (active).
